High-throughput results (PubChem BioAssay)
DT40 TDP1 no CPT = qHTS for Inhibitors of human tyrosyl-DNA phosphodiesterase 1 (TDP1): qHTS in cells in absence of CPT. DT40 Tdp1-/- hTDP1 cells, no CPT, ATP luminescence, 48 h. Potency, µM (highest dose often 46.2 µM), most hits filed as inhibitors. 420,000 tested, 15% active; also: nearly all actives have a fitted effect of over 55% in size
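Growth kinetics read by CellTiter-Glo luminescence after ≥48 hr at 37 °C. Cells: DT40 Tdp1-/- stably carrying human TDP1, 400 per well, compound exposure in the absence of CPT (DMSO vehicle).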
ClpP mod = qHTS Assay for Activators of ClpP; 340,000 tested, 1.9% active; AID 651965, 2013; purified B. subtilis ClpP, FRET peptide cleavage, 20 min; Potency, µM (titrated, usually from 57.5 µM); ATP-dependent Clp protease proteolytic subunit (Bacillus subtilis (strain 168)), P80244; active = well fitted falling curve with a large enough effect; inconclusive = small, poorly fitted or top-dose-only effect; inactive = no such curve, though single readings can be large or run the other way; also: the source files actives as falling curves though it sought activators and does not explain the sign; nearly all actives have a fitted effect of over 65% in size
Target sequence (P80244 whole entry, looked up): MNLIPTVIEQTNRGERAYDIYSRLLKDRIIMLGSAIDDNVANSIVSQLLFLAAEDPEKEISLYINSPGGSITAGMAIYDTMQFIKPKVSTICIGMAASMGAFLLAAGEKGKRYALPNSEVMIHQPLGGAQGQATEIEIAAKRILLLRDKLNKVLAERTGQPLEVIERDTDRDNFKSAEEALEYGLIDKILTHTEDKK
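Purified B. subtilis ClpP, 10 microg/mL final in Tris/HCl pH8 with KCl, BSA, glycerol and Tween-20, cleaved an Abz/nitrotyrosine-quenched decapeptide. Fluorescence (ex 320, em 430) was read at 0 and 20 min at room temperature. Delta was normalized to 5.8 microM ADEP and DMSO/no-enzyme controls.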
TDP1 cell CPT = qHTS for Inhibitors of human tyrosyl-DNA phosphodiesterase 1 (TDP1): qHTS in cells in presence of CPT | Potency, µM (doses to about 46.2 µM), actives largely listed as inhibitors | 420,000 tested, 12% active | chicken DT40 Tdp1-/-;hTDP1 cells + 20 nM CPT, ATP luminescence, 48 h; also: nearly all actives have a fitted effect of over 55% in size
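Chicken DT40 Tdp1-/- cells stably complemented with human TDP1 were seeded at 400 cells/well in medium containing 20 nM camptothecin, exposed to pin-transferred compounds, and grown at 37 °C for at least 48 hr. Viability was read as ATP luminescence.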
TDP1 inh = qHTS Assay for Inhibitors of Tyrosyl-DNA Phosphodiesterase (TDP1). Tyrosyl-DNA phosphodiesterase 1 (Homo sapiens), Q9NUW8. recombinant TDP1, AlphaScreen DNA substrate cleavage. Potency, µM (top dose mostly 130 µM), most hits filed as inhibitors. 350,000 tested, 0.28% active. AID 485290, 2010; also: nearly all actives have a fitted effect of over 40% in size
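E. coli-derived human Tdp1, 1 nM final. Cpd preinc 15 min RT; substrate 15 nM final, 5 min RT; AS bead mix 10 ug/ml final, 10 min RT. Signal loss = tyrosine-FITC cleavage. No-enzyme wells = max signal.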
Large screens that a line does not name were inactive. Only some compounds are listed: those with a hit (about 17% of all), similar ones and a draw of the others. Unless noted, calls follow the shape of the dose curve; as a rule, active = well fitted curve in the direction sought with a large enough effect; inconclusive = small, poorly fitted or top-dose-only effect, or another doubt; inactive = no such curve, though single readings can be large; an effect the other way counts as inactive or inconclusive.

O=C(NCC(c1ccco1)N1CCc2ccccc2C1)C(=O)Nc1ccccc1F (stereo not given)	none
O=C(Nc1nc2c(F)cc(F)cc2s1)c1ccc(S(=O)(=O)N2CCc3ccccc32)cc1	DT40 TDP1 no CPT inconclusive, TDP1 cell CPT 26µM
O=C1C=CC(=O)N1c1ccc2c(c1)Cc1cc(F)ccc1-2	DT40 TDP1 no CPT 2.06µM, TDP1 cell CPT 1.64µM (no result: ClpP mod, TDP1 inh)
Cc1ccc(C(=O)N/C(=C\c2ccc(-c3ccccc3[N+](=O)[O-])o2)C(=O)NCCCN2CCOCC2)cc1	DT40 TDP1 no CPT inconclusive, TDP1 cell CPT 20.6µM
COc1cccc(-c2ccc(C#N)c(SCC(=O)NCc3ccco3)n2)c1	ClpP mod inconclusive
Cc1ccc(C)c(N2CCN(S(=O)(=O)c3ccc4c(c3)CCC(=O)N4)CC2)c1	none (no result: DT40 TDP1 no CPT, ClpP mod, TDP1 cell CPT)
CCOCC(O)COc1ccc(NC(=O)CC[S+](C)C)cc1 (stereo not given)	none (no result: ClpP mod, TDP1 inh)
Oc1ccc(C[C@H]2CN([C@@H](Cc3ccccc3)CN3CCC[C@@H]3CN3C(=S)NC[C@@H]3Cc3ccccc3)C(=S)N2CC2CCCCC2)cc1	DT40 TDP1 no CPT 26µM, TDP1 cell CPT inconclusive (no result: TDP1 inh)
O=C(NC(=S)N1CCN(Cc2ccc3c(c2)OCO3)CC1)c1cccc(Br)c1	DT40 TDP1 no CPT 15µM, TDP1 cell CPT 16µM
NS(=O)(=O)c1ccc(NC(=S)N2CCN(c3cccc(Cl)c3)CC2)cc1	DT40 TDP1 no CPT 7.3µM, TDP1 cell CPT inconclusive
CC(=O)c1cccc(NC(=O)c2sc(-n3nc(C)c(Cc4ccc5c(c4)OCO5)c3C)nc2C)c1	DT40 TDP1 no CPT 14.6µM, TDP1 cell CPT 14.6µM
COc1ccc(NC(=O)/C=C/c2c(Cl)nc3ccccn23)cc1	none
O=C(C1CCN(CCCc2ccccc2)CC1)N(CCc1ccccc1)Cc1ccccc1	DT40 TDP1 no CPT 14.6µM, TDP1 cell CPT inconclusive
Clc1ccc(CCNc2ncnc3c2c(-c2ccccc2)cn3-c2ccccc2)cc1	DT40 TDP1 no CPT inconclusive, ClpP mod 20µM, TDP1 cell CPT inconclusive
O=C(Nc1ccc(NC(=S)NC(=O)C(c2ccccc2)c2ccccc2)cc1)c1ccccc1	DT40 TDP1 no CPT 15µM, TDP1 cell CPT inconclusive (no result: TDP1 inh)
Cc1ccc(NC(=S)N(C)C)cc1C	none
O=C(c1ccc(-c2cccc(C(F)(F)F)c2)o1)N1CCN(c2ccccc2)CC1	none
O=C(c1cc2cc(Cl)ccc2o1)N1CCCC1	none (no result: ClpP mod)
COCCn1c(=O)c(C)nc2cnc(N3CCOCC3)nc21	none (no result: ClpP mod, TDP1 inh)
CCc1ccccc1NC(=O)c1sc2nc(C)cc(COC)c2c1N	DT40 TDP1 no CPT inconclusive, TDP1 cell CPT inconclusive
C=CCC[C@@H](CCCCC)OC(=O)/C=C/[C@H](O)[C@@H](O)C[C@@H](O)CC=C	DT40 TDP1 no CPT 16µM, TDP1 cell CPT inconclusive (no result: TDP1 inh)
CCN1C(=O)C2C(c3ccccc3F)NC(Cc3ccc(O)cc3)(C(=O)OC)C2C1=O (stereo not given)	DT40 TDP1 no CPT inconclusive, TDP1 cell CPT inconclusive
Cc1ccccc1CNC(=O)CN1C(=O)C2CCCCN2c2ccc(C(=O)N3CCCC3)cc21 (stereo not given)	none
O=C(CCn1cnc2onc(-c3ccc(F)cc3)c2c1=O)N1CCN(c2ccc(F)cc2)CC1	DT40 TDP1 no CPT 18µM, TDP1 cell CPT 23µM
Cc1ccc(-c2nnc(SCC(=O)N3CCCc4ccccc43)o2)cc1	DT40 TDP1 no CPT inconclusive, TDP1 cell CPT inconclusive
Cc1ccc(Cl)cc1N1CCN(C(=O)COc2ccc(S(=O)(=O)NC(C)C)cc2)CC1	DT40 TDP1 no CPT 18µM, TDP1 cell CPT 13µM
O=C(NCc1ccc(F)cc1)c1ccc2c(c1)nc1n2CCCCC1	DT40 TDP1 no CPT inconclusive
CNc1nc(NCc2ccco2)c2ccccc2n1	DT40 TDP1 no CPT 16µM, TDP1 cell CPT 10µM (no result: TDP1 inh)
O=C1NC[C@H](Cc2ccccc2)N(C[C@@H]2CCCN2C[C@H](Cc2ccccc2)N2C[C@H](Cc3ccccc3)N(CCc3ccccc3)C(=O)C2=O)C1=O	DT40 TDP1 no CPT inconclusive, TDP1 cell CPT inconclusive (no result: TDP1 inh)
COc1cc(-c2nnc3n(CCc4ccccc4)c(=O)c4ccccc4n23)cc(OC)c1OC	DT40 TDP1 no CPT 16.4µM, TDP1 cell CPT inconclusive
CCOc1cc(/C=C2\SC(=N)N(c3nonc3N)C2=O)ccc1OCCN1CCOCC1	DT40 TDP1 no CPT 21µM, TDP1 cell CPT 13µM
O=C(Nc1cc(SCCO)cc([N+](=O)[O-])c1)c1ccc(Br)o1	DT40 TDP1 no CPT 21µM, TDP1 cell CPT inconclusive
COc1ccc(C(NC(=O)COc2ccc(C#N)cc2)c2ccc(OC)cc2)cc1	DT40 TDP1 no CPT inconclusive, TDP1 cell CPT inconclusive (no result: TDP1 inh)
O=C(c1cc(C(F)(F)F)cc(C(F)(F)F)c1)N1CCC2(CCCN(Cc3ccccc3)C2)CC1	none (no result: ClpP mod, TDP1 inh)
Cc1cccc(N(C)C(=O)c2cc3c(=O)oc4ccc(C)cc4c3s2)c1	none
C/C(=N\NC(=O)C1(C)CC1(Br)Br)c1cccc(NC(=O)C2CCC2)c1 (stereo not given)	DT40 TDP1 no CPT 26µM, ClpP mod 22µM, TDP1 cell CPT 18µM
Cc1noc(C)c1-c1ccc(C(=O)NCc2cccnc2)c2occc12	DT40 TDP1 no CPT 18µM, TDP1 cell CPT 13µM (no result: TDP1 inh)
Cc1ccc2oc(C(=O)N(C)CCC(O)c3ccccc3)c(C)c2c1 (stereo not given)	DT40 TDP1 no CPT inconclusive, TDP1 cell CPT inconclusive (no result: TDP1 inh)
CC1=NN(c2nc(N)nc(/C(C#N)=C/c3ccc([N+](=O)[O-])o3)n2)C(C)(C)C1	DT40 TDP1 no CPT 0.46µM, TDP1 cell CPT 0.58µM (no result: TDP1 inh)
COc1cc(/C=N/Nc2nc3ccccc3s2)ccc1OC(=O)c1ccccc1F	DT40 TDP1 no CPT 4.61µM, TDP1 cell CPT 6.51µM
